Shown are actives, neighbours in structure and some others; about 4% of the full set was active somewhere.
HIF-2a inh: HIF-2a reporter inhibitors, primary screen, luminescence, 786-0 RCC cells | 786-0 RCC cells HIF-2a reporter, luciferase luminescence, overnight | inhibition, % at 18.8 µM | hit rate 0.72% among 360,000 | AID 624352, 2012;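 active means inhibition of the luminescence signal of 40% or more relative to plate controls, in a single-dose primary screen at 18.75 µM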
TROY signal inh: inhibitors of TROY-driven NF-kB signaling, primary screen, Q293 LMP1-TROYcd cells, NF-kB luciferase, uHTS | Q293 LMP1-TROYcd NF-kB luciferase reporter, 4 h | inhibition, % at 10 µM | hit rate 0.98% among 360,000;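 active means compounds whose plate-normalised and pattern-corrected inhibition of the luciferase reporter signal at the single screening dose is 50% or more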
Peg3 promoter: Peg3 promoter-driven luciferase inhibitors, primary screen, cell-based, HeLa, luciferase luminescence; HeLa PEG-Prom luciferase reporter, overnight; inhibition, % at 20 µM; hit rate 1.7% among 360,000; AID 588405, 2011;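 active means inhibition of at least 50% at 20 µM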
TWEAK Fn14 block: inhibitors of TWEAK-Fn14 signaling, primary screen, luciferase reporter cells, uHTS; TWEAK-stimulated Fn14 reporter cells, luciferase luminescence, 8 h; inhibition, % at 10 µM; hit rate 2% among 360,000; in the data active means inhibition above about 50%
CF NFkB inh: inhibitors of PAF-induced NF-kB signaling, primary screen, cell-based, GFP fluorescence, uHTS; KKLEB NF-kB-GFP reporter, GFP fluorescence overnight; inhibition, % at 5 µM; hit rate 0.86% among 360,000;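 active means at least 50% inhibition at 5 µM, scaled per plate between neutral and stimulator controls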;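 further: PAF is a Pseudomonas aeruginosa culture filtrate used as stimulus; plate controls were PAF-stimulated DMSO wells for no effect and unstimulated DMSO wells for full effect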
KKLEB tox: cytotoxicity in KKLEB CF airway cells, primary screen, cytotoxicity control for CF NF-kB inhibitor project, cell-based, uHTS, fluorescence assay plates; KKLEB CF airway cells viability, ATPlite luminescence, overnight; hits give low values; cells stimulated with P. aeruginosa culture filtrate; activity change (cytotoxicity), % at 5 µM; hit rate 0.36% among 360,000; AID 602141, 2011;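 active means corrected activity change at or below -50% at 5 µM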
Starred values were filed as active, the others as inactive.

COc1cccc(CNC(=O)CCS(=O)(=O)c2ccccc2Cl)c1 was read as HIF-2a inh -7.8, TROY signal inh 5.5, Peg3 promoter 4.5, TWEAK Fn14 block 1.8, CF NFkB inh -17.8 and KKLEB tox 19.2.
Screening CCCc1cc(=O)[nH]c(SCC(=O)Nc2ccc(Br)cc2)n1 returned HIF-2a inh 16.1, TROY signal inh 11.7, Peg3 promoter 6.9, TWEAK Fn14 block 9.6, CF NFkB inh -8.5 and KKLEB tox -4.9.
Screening O=C(CSc1nc2ccccc2c(=O)n1CC1CCCO1)Nc1ccccc1Cl (configuration not stated) returned HIF-2a inh 1.9, TROY signal inh -4.4, Peg3 promoter 7.4, TWEAK Fn14 block 39.1, CF NFkB inh -8.6 and KKLEB tox 9.5.
Screening Cc1ccc(N=C2NC(=O)CS2)c(C)c1 returned HIF-2a inh 12.7, Peg3 promoter 9.1, TWEAK Fn14 block 100.6*, CF NFkB inh -9.6 and KKLEB tox -5.2.
Cc1cc(C)n(CC(=O)NNC(=O)c2ccc(S(C)(=O)=O)cc2)n1 was read as HIF-2a inh 14.5, TROY signal inh 2.0, Peg3 promoter 1.1, TWEAK Fn14 block 3.7, CF NFkB inh 6.6 and KKLEB tox -16.4.
For COc1ccc(CCNC(=O)C2CCN(S(=O)(=O)c3ccc(F)cc3)CC2)cc1 the results were HIF-2a inh 22.6, TROY signal inh 16.5, Peg3 promoter 3.0, TWEAK Fn14 block -11.2, CF NFkB inh -0.5 and KKLEB tox 0.3.
CC(C)(C)c1cc(CNC(=O)C2CCC(=O)N(Cc3ccccc3F)C2)[nH]n1 (configuration not stated) was read as HIF-2a inh -9.8, TROY signal inh -18.2, Peg3 promoter 3.2, TWEAK Fn14 block 11.5, CF NFkB inh 5.4 and KKLEB tox -4.5.
Screening CCc1ccc(OCc2ccc(C(=O)O)o2)cc1 returned HIF-2a inh 36.4, TROY signal inh -23.3, Peg3 promoter 29.1, TWEAK Fn14 block 53.9*, CF NFkB inh -10.6 and KKLEB tox 9.3.
Screening O=C(Nc1ccc(S(=O)(=O)N2CCCC2)cc1)C1CCN(S(=O)(=O)c2ccc(F)cc2)CC1 returned HIF-2a inh 17.0, TROY signal inh -7.0, Peg3 promoter 18.4, TWEAK Fn14 block 5.1, CF NFkB inh 29.3 and KKLEB tox 2.1.
Screening CC1=NN(c2ccc(C)cc2)C(=O)/C1=C/c1ccc(-c2cc([N+](=O)[O-])ccc2O)o1 returned HIF-2a inh -13.5, TROY signal inh 49.8, Peg3 promoter 17.3, TWEAK Fn14 block -10.7, CF NFkB inh 54.1* and KKLEB tox -41.3.
Screening COc1cc(S(=O)(=O)NCc2cccnc2)c(OC)cc1Br returned HIF-2a inh 13.0, TROY signal inh 50.3*, Peg3 promoter 12.9, TWEAK Fn14 block 8.8, CF NFkB inh 19.0 and KKLEB tox -10.5.
For CC(C)(Oc1ccc(Cl)cc1)C(=O)NC1=NN(c2ccccc2)C(=O)C1 the results were HIF-2a inh 6.4, TROY signal inh 54.8*, Peg3 promoter -1.1, TWEAK Fn14 block 19.1, CF NFkB inh 17.2 and KKLEB tox -6.4.
Screening O=C(Nc1ccnn1C1CCN(C/C=C/c2ccccc2)CC1)c1cccc(F)c1 returned HIF-2a inh 0.7, TROY signal inh -9.5, Peg3 promoter -8.6, TWEAK Fn14 block -4.8, CF NFkB inh 11.3 and KKLEB tox -11.4.
COc1ccccc1CNc1nc(NCCOc2ccccc2Cl)c2sccc2n1 was read as HIF-2a inh -9.0, TROY signal inh 41.1, Peg3 promoter 59.6*, TWEAK Fn14 block 38.8, CF NFkB inh 18.0 and KKLEB tox -28.9.
For O=C(Nc1nc2ccccc2[nH]1)C1CC(=O)N(c2ccc3c(c2)OCCO3)C1 (configuration not stated) the results were HIF-2a inh 30.0, TROY signal inh 36.2, Peg3 promoter 3.8, TWEAK Fn14 block 69.4*, CF NFkB inh 8.9 and KKLEB tox 15.1.
Screening O=S(=O)(c1ccc(SCCOc2ccc(Cl)cc2)nc1)N1CCCC1 returned HIF-2a inh 6.8, TROY signal inh 23.8, Peg3 promoter 7.2, TWEAK Fn14 block 20.7, CF NFkB inh 16.1 and KKLEB tox -24.7.
Cc1cc(/C=N/n2cnnc2)c(C)n1-c1ccc(Cl)cc1 was read as HIF-2a inh 3.9, TROY signal inh -25.0, Peg3 promoter 5.5, TWEAK Fn14 block 3.5, CF NFkB inh 20.9 and KKLEB tox -8.5.
COC1=C(Nc2ccc(C)cc2)C(=O)c2ccccc2C1=O was read as HIF-2a inh -165.7, TROY signal inh -20.4, Peg3 promoter -168.7, TWEAK Fn14 block -36.4, CF NFkB inh 47.4 and KKLEB tox -20.7.
O=C(Cc1c(Cl)cccc1Cl)OCC(=O)c1ccc[nH]1 was read as HIF-2a inh -108.1, TROY signal inh -27.2, Peg3 promoter -79.9, TWEAK Fn14 block -20.8, CF NFkB inh -7.3 and KKLEB tox 9.6.
Screening Cc1cc(NC(=O)C(C)SCC(=O)N(Cc2ccccc2)c2ccccc2)no1 (configuration not stated) returned HIF-2a inh -15.3, TROY signal inh 21.8, Peg3 promoter 31.6, TWEAK Fn14 block -76.1, CF NFkB inh 14.5 and KKLEB tox -12.1.
`Cc1cccc(C)c1OC(=O)CN1C(=O)c2ccccc2C1=O` gave HIF-2a inh 6.8, TROY signal inh 25.1, Peg3 promoter 4.6, TWEAK Fn14 block 5.2, CF NFkB inh -8.5 and KKLEB tox -1.2.
For COc1ccc(N(C)S(=O)(=O)c2cccc(C(=O)OCC(=O)c3c(N)n(C)c(=O)n(C)c3=O)c2)cc1 the results were HIF-2a inh 15.5, TROY signal inh 64.9*, Peg3 promoter 54.7*, TWEAK Fn14 block 70.7*, CF NFkB inh -19.2 and KKLEB tox 14.0.
`O=C(CSc1nnc(SCc2ccccc2Cl)s1)N/N=C/c1c[nH]c2ccccc12` gave HIF-2a inh -134.2, TROY signal inh 23.4, Peg3 promoter -71.5, TWEAK Fn14 block 64.2*, CF NFkB inh 18.0 and KKLEB tox -2.9.
`O=C(Nc1nccs1)c1sc2cc(Cl)ccc2c1Cl` gave HIF-2a inh -108.2, TROY signal inh -104.7, Peg3 promoter -87.2, TWEAK Fn14 block 101.5*, CF NFkB inh -19.0 and KKLEB tox -12.2.

Assay outcomes from PubChem BioAssay.
